Screens (PubChem BioAssay)
Shown are actives, neighbours in structure and some others; about 2.1% of the full set was active somewhere.
FUS yeast rescue = FUS proteinopathy suppression in yeast; Potency, µM (highest dose often 76.6 µM), hits mostly activators; 390,000 tested, 0.24% active; AID 1347120; S. cerevisiae FUS-expressing, growth rescue, OD600, 24 h; note: nearly all actives have a fitted effect of over 55% in size
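Compound concentration series was pinned onto galactose-induced FUS-expressing yeast seeded at OD 0.005. Plates sat 24hr at 30C; absorbance at 600 nm gave growth. DMSO served as background control.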
Abeta rescue = A-beta toxicity reversal in yeast; yeast expressing A-beta42, growth rescue, OD600, 48 h; response scale: 0% DMSO, 100% iron-clioquinol control; Potency, µM (titrated, usually from 46.1 µM), actives largely listed as activators; 410,000 tested, 0.063% active; AID 1347071; note: nearly all actives have a fitted effect of over 55% in size
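Growth rescue measured by 600 nm absorbance after 48 h yeast culture at 30 C with compound. Values normalized between DMSO and an equimolar ferric chloride plus clioquinol control.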
TDP43 rescue = inhibitors of TDP-43 toxicity in yeast; TDP-43 expressing yeast growth rescue, BacTiter-Glo, 24 h; AID 652104; 410,000 tested, 1.8% active; Potency, µM (top dose mostly 46.1 µM), usual class: activators; note: nearly all actives have a fitted effect of over 50% in size
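Readout is BacTiter-Glo luminescence of cell growth, so inhibitors register as activators. TDP-43-expressing yeast at OD600=0.02 in galactose medium, after raffinose pregrowth to mid-log, were incubated with compound for 24 hr at 30 deg C.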
aSyn rescue = alpha-synuclein toxicity inhibition in yeast; Potency, µM (highest dose often 46.1 µM), usual class: activators; 370,000 tested, 0.14% active; Yeast expressing alpha-synuclein, growth rescue, BacTiter-Glo, 24 h; note: nearly all actives have a fitted effect of over 65% in size
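Rescue of yeast growth: cells expressing toxic alpha-synuclein, induced in galactose at OD600 0.02, incubated with compound 24 h at 30 C. ATP luminescence quantified growth; inhibitors of toxicity appear as activators.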
Each line names hits and unclear results; the compound was inactive in the other large screens. Calls come from the whole dose curve; as a rule, active = well fitted curve in the direction sought with a large enough effect; inconclusive = small, poorly fitted or top-dose-only effect, or another doubt; inactive = no such curve, though single readings can be large; an effect the other way counts as inactive or inconclusive.

Cc1ccc(NC(=S)NC(=O)C2CCCC2)c(Br)c1	Abeta rescue inconclusive, TDP43 rescue 14µM
C=CCN1C(C(=O)OC)CN(Cc2cn(Cc3ccc(Cl)cc3)nn2)CCS1(=O)=O (stereo unspecified)	none (no result: Abeta rescue, TDP43 rescue, aSyn rescue)
CCCCCC(=O)NC1CCCCN(Cc2ccc(C)cc2)C1=O (stereo unspecified)	none (no result: Abeta rescue, TDP43 rescue, aSyn rescue)
O=C(O)c1ccc(CSc2nnc(-c3ccccc3)n2-c2ccccc2)cc1	none
CC(C)C1N=C(NC(=O)OCc2ccccc2)NC1=O (stereo unspecified) (tested in a mixture with another compound)	none (no result: Abeta rescue, TDP43 rescue, aSyn rescue)
O=C(CSCc1ccccc1Cl)N1CCN(c2ccc(F)cc2)CC1	TDP43 rescue 14µM (no result: aSyn rescue)
CC(=O)N1[C@@H](CO)[C@@H](c2ccc(-c3cccc(F)c3)cc2)[C@@H]1CNCC1CCC1	none (no result: Abeta rescue, TDP43 rescue, aSyn rescue)
N#Cc1ccc(/C=C2\CC3(OC(=O)C4CCCCC4)CCCN2C3)cc1 (stereo unspecified)	none (no result: Abeta rescue, TDP43 rescue, aSyn rescue)
O=C(Nc1ccccc1)c1cc(C2CCCN(C(=O)C/C=C/c3ccccc3)C2)on1 (stereo unspecified)	FUS yeast rescue inconclusive, TDP43 rescue 22µM
Cc1cccc(C)c1-n1nnnc1C1c2ccccc2C(=O)N1CCC(C)C (stereo unspecified)	none
CC(C)(C)c1ccc(S(=O)(=O)NCc2ccc3c(c2)CCN3C(=O)c2ccccc2)cc1	none (no result: aSyn rescue)
CCCC[C@@H]1Cc2[nH][nH]c(=O)c2[C@@H](c2ccc(Cl)cc2)O1	none
Cc1cc(C)cc(OCC(=O)NNC(=O)c2cc(C)[nH]n2)c1	none
CCOC(=O)Cc1csc(NC(=O)COc2ccc3c(c2)CCC3)n1	Abeta rescue inconclusive, TDP43 rescue 16µM
O=C(NC1CCCC1)c1ccccc1OCc1ccccc1	TDP43 rescue 20µM
Nc1ccc(/C=C/c2nc3ccccc3s2)cc1	aSyn rescue 13µM (no result: FUS yeast rescue, Abeta rescue, TDP43 rescue)
N/C(=N\OC(=O)c1ccc2ccccc2c1)c1ccccn1	none
Cc1ccc(Nc2c(-c3ccc(C)o3)nc3cnccn23)cc1	TDP43 rescue 22µM
O=C(N/N=C/c1ccc(OCc2ccccc2)cc1)c1cc[n+](Cc2ccccc2)cc1	TDP43 rescue 20µM
O=C(NCCn1cc(SCc2ccccc2Cl)c2ccccc21)c1cccs1	TDP43 rescue inconclusive (no result: aSyn rescue)
O=C(O)c1cc(N/N=C/c2ccc(-c3ccccc3)cc2)ccc1Cl	TDP43 rescue 35µM
Cc1cc2ccc(Cl)nc2nc1C	none (no result: FUS yeast rescue, Abeta rescue, TDP43 rescue)
CCCNC(=O)C1CCC(Cn2c(=O)c3sccc3n(CC(=O)NCc3cccc(OC)c3OC)c2=O)CC1 (stereo unspecified)	FUS yeast rescue inconclusive (no result: aSyn rescue)
Cc1cc(NC(=O)COC(=O)c2ccc(Cl)cc2)no1	none
Cc1ccc(/C=N/Nc2nc3ccccc3s2)o1	Abeta rescue inconclusive, TDP43 rescue 11µM
COc1ccc(Cn2cc(CN3[C@H](Cc4ccccc4)COc4cc(Br)ccc4S3(=O)=O)nn2)cc1	none (no result: Abeta rescue, TDP43 rescue, aSyn rescue)
O=C1OC(/C(=C\Nc2ccccc2)[N+](=O)[O-])c2ccccc21 (stereo unspecified)	aSyn rescue 16µM
COc1ccc(S(=O)(=O)NCCc2sc(-c3ccccc3)nc2C)cc1F	TDP43 rescue 22µM
C[C@H](CO)N1C[C@H](C)[C@@H](CN(C)Cc2ccc(-c3ccccc3)cc2)Oc2c(NS(=O)(=O)c3ccccc3)cccc2C1=O	FUS yeast rescue 22.4µM
Cc1cc(Cl)ccc1-n1c(CCC(=O)O)ccc1-c1cccs1	FUS yeast rescue inconclusive, TDP43 rescue 22µM (no result: aSyn rescue)
CCCOc1ccc(F)cc1-c1cc(C(=O)Nc2cc(OC)ccc2OC)[nH]n1	none
O=C(NCC1CCCO1)c1c[nH]c2ccc(S(=O)(=O)Nc3cccc(C(F)(F)F)c3)cc2c1=O (stereo unspecified)	none (no result: aSyn rescue)
O=C1CCCc2c1sc1nc3n(c(=O)c21)CCCCC3	none
Cn1c(=O)oc2cc(S(=O)(=O)NC(Cc3ccccc3)C(=O)Nc3ccc(F)cc3)ccc21 (stereo unspecified)	none (no result: aSyn rescue)
CC12CCC(C(=O)Nc3ccc(Cl)cc3)([C@H](Br)C1=O)C2(C)C (stereo partly specified)	Abeta rescue inconclusive, TDP43 rescue inconclusive
O=C(c1ccc2nc(-c3ccccc3)c(-c3ccccc3)nc2c1)N1CCCCC1	TDP43 rescue 35µM
COc1ccc(-n2c(COc3ccccc3)nnc2SCC(=O)Nc2ccc3c(c2)OCCO3)cc1	none (no result: Abeta rescue, TDP43 rescue, aSyn rescue)
COc1ccc(S(=O)(=O)N(C)C[C@H]2Oc3ccc(NS(=O)(=O)c4ccc(F)cc4)cc3C(=O)N([C@H](C)CO)C[C@@H]2C)cc1	FUS yeast rescue 31.6µM
O=S(=O)(NCc1cccs1)c1ccc(Br)cc1	none
COc1cc2c(cc1OC)n(CC(=O)c1cc(C)ccc1C)c(=O)n1nc(CCn3nc(C)cc3C)nc21	none (no result: aSyn rescue)
O=C(O)CC1CCC(=C(Cl)Cl)C1 (stereo unspecified)	aSyn rescue 11µM
COc1ccccc1N1CCN(c2ncnc3c2nc2n3CCCC2)CC1	TDP43 rescue 35µM (no result: aSyn rescue)
CCOC(=O)c1ccc(NC(=S)N2CCSC2c2ccc(Cl)cc2)cc1 (stereo unspecified)	FUS yeast rescue inconclusive, TDP43 rescue 16µM
N#Cc1c([N+](=O)[O-])cc([N+](=O)[O-])cc1S(=O)(=O)Cc1ccccc1	TDP43 rescue 11µM (no result: FUS yeast rescue)
NC(=O)N/N=C/c1ccc([N+](=O)[O-])o1	none
COc1ccc2c(C)cc(SCC(=O)NC3CCCC3)nc2c1	aSyn rescue 11µM
COc1cccc(-c2cc3nc(-c4ccccc4)cc(N4CCN(C(=O)c5ccoc5)CC4)n3n2)c1	FUS yeast rescue inconclusive, TDP43 rescue 16µM
Cc1csc(NC(=O)c2ccc(COc3ccccc3F)o2)n1	none (no result: Abeta rescue, TDP43 rescue, aSyn rescue)
COC(=O)[C@]12C[C@H](CC(=O)NCC3CCCCC3)C(=O)N(Cc3cccc4ccccc34)C1=C[C@H](C1CCCC1)O[C@@H]2C	FUS yeast rescue 32µM (no result: Abeta rescue, TDP43 rescue, aSyn rescue)
FC(F)(F)c1cnc(Nc2ccc(N3CCOCC3)cc2)c(Cl)c1	TDP43 rescue 13µM
CCOC(=O)Cn1cc(CN2CCS(=O)(=O)N(Cc3ccccc3)C(C(=O)OC)C2)nn1 (stereo unspecified)	none (no result: Abeta rescue, TDP43 rescue, aSyn rescue)
Cc1ccc(C(C)C)cc1OCC(=O)N/N=C/c1ccc2c(c1)OCCO2	TDP43 rescue 12.6µM
O=C1ON=C(c2ccccc2)/C1=C/c1ccc(O)c(O)c1	TDP43 rescue inconclusive, aSyn rescue 5.01µM
COc1ccc(-c2csc(NC(=O)CSCc3c(C)noc3C)n2)c(OC)c1	TDP43 rescue 16µM
COc1ccc2c(c1)c(=O)oc1cc(OCC(=O)N3CCCC(C)C3)ccc12 (stereo unspecified)	TDP43 rescue 25µM
CCCCN=C(N)NC(=O)OCc1ccccc1	none (no result: Abeta rescue, TDP43 rescue, aSyn rescue)
CCOc1cccc(C(=O)N/N=C/c2coc3ccccc3c2=O)c1	TDP43 rescue 22µM
COc1cccc(-c2cccc(-c3nc(C(=O)Nc4ccc(-c5ccccc5)cc4)cc4c3[C@H](CCO)N(S(=O)C(C)(C)C)C4)c2)c1 (stereo partly specified)	FUS yeast rescue 28µM
O=C(N/N=C/C(Cl)=C/c1ccccc1)c1ccccn1	TDP43 rescue 10µM
COc1cc(/C=C2\C(=O)ON=C2c2ccc(Cl)cc2)ccc1O	FUS yeast rescue inconclusive, TDP43 rescue inconclusive
Nn1c(SCC(=O)Nc2nccs2)nnc1-c1cc(-c2ccc(F)cc2)n[nH]1	none (no result: Abeta rescue, TDP43 rescue, aSyn rescue)
O=C(N/N=C/C=C/c1ccccc1)c1ccncc1	none
